Hit rate of the full screen: of about 5,500 compounds, about 2,000 (36%) were called active. About 18% were inconclusive and are not listed. Cut-off read from the data, not from the text of the source: active = normalized growth mostly below about 0.91 (no sharp cut-off); inconclusive = no clear call, values can overlap the other calls; inactive = mostly above about 0.92. This is one part of the list.
Test: chemical genetic growth profiling, strain panel (AID 1159580);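 note: tested at 20 µM; growth read once vehicle control cultures reached saturation at 30 °C; 1 = growth at the plate median or of vehicle wells; lower values mean less growth of the strain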
Settings: S. cerevisiae deletion strains, growth OD

Measured: normalized growth

CCOc1ccc(NC(=O)CC(C)O)cc1 (stereo not drawn)
inactive: locus YHR030C, strain SLT2, stronger effect = lower value 1.02 | locus YHR079C, strain IRE1, stronger effect = lower value 1.02 | locus YJL095W, strain BCK1, stronger effect = lower value 1.02 | locus YJR066W, strain TOR1, stronger effect = lower value 0.94 | locus YLR113W, strain HOG1, stronger effect = lower value 1.06 | locus YNL183C, strain NPR1, stronger effect = lower value 0.939 | locus YOR231W, strain MKK1, stronger effect = lower value 1.01 | locus YPL256C, strain CLN2, stronger effect = lower value 1.01

— PubChem BioAssay AID1159580 (chemical genetic matrix, 2015)
